Records with an inconclusive call do not appear. Entries that show only a call come without a potency. Activity calls are given as the source filed them. Calls follow the shape of the dose curve; as a rule, active = well fitted inhibition curve with a large enough effect; inconclusive = small, poorly fitted or top-dose-only effect; inactive = flat fitted curve, though single readings scatter.

This experiment concerns CRL-7250. As to the kind of experiment: qHTS assay to identify novel small-molecules to repurpose for Merkel cell carcinoma treatment (AID 1296009). Also: nearly all actives have a fitted effect of over 60% in size. As to conditions: MCC and control cell lines, CellTiter-Glo viability, 72 h; series mostly up to 92 µM. In a few lines: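 Viability readout: ATP luminescence (CellTiter-Glo) after 72 hr drug exposure at 37 degree celsius. Dose-response format was 8 points for NPC and 11 points for MIPE; data normalized to in-plate controls.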
For orientation: qHTS replaces the single test concentration by a dilution series.
Regarding `C=Cc1cc2oc(-c3ccc(O)c(F)c3)nc2cc1O`, the Potency result is “inactive”.
With `COC1C=C([C@@H]2CC=C3[C@@]4(C)C(CC[C@]32C)[C@@]2(C)C=CC(=O)C(C)(C)C2C[C@H]4OC(C)=O)C(=O)O1` (some centres undefined), the Potency entry is “inactive”.
For the compound `CC(C)CC(=O)NCCn1cc(C(=O)O)c(=O)cc1C(O)c1ccccc1` (centres undefined), the Potency result is “inactive”.
The value for `CC(NC(=O)[C@H](Cc1ccccc1)NC(=O)OCc1ccccc1)C(=O)CF` (some centres undefined) was “inactive”; that for `CC(C)CC(=O)n1cc(C(N)=O)c(=O)cc1C(O)c1ccccc1` (centres undefined) was “inactive”; that for `CCC/C=C/C=C/C1CC(O)C2(O)C(=O)OCC12` (centres undefined) was “inactive”.
Take `CCC(=O)N[C@@H]1Cc2ccccc2[C@H](c2ccccc2)C1`: the Potency entry was “inactive”.
The result for `CC12CCC3c4ccc(OC5OC(C(=O)O)C(O)C(O)C5O)cc4CCC3C1CCC2O` (centres undefined) reads “inactive”; that for `Cc1c(N2C(=O)c3ccc(C(=O)O)cc3C2=O)c(=O)n(-c2ccccc2)n1C`, “inactive”.

Source of the values: PubChem BioAssay (NCATS).
